# Results taken from ChEMBL document CHEMBL3988442, “University of Dundee, Small-Polar-MMV Screening Library” (2021).
# The whole screen tested about 48,000 compounds, of which about 13,000 (27%) showed an effect of 50% or more. Some of the results follow.
# Tested on: Wolbachia pipientis
# Assay: Anti-Wolbachia Cell-Based Screen
# Format: functional
# Set-up: scale not given: in the data most compounds retested in dose-response had high values
# Details: 5 µM
row,SMILES,Percent Effect
1,Cc1[nH]ccc1C(=O)N1CCCN1C(=O)OC(C)(C)C,-3.846%
2,N#Cc1cccc(N2CCC3(CC2)Nc2ccccc2NC3=O)n1,-5.007%
3,CN(C)C1CCN(C(=O)c2ccc(Cn3ccccc3=O)o2)CC1,-4.856%
4,O=C(NC1CCCN(c2ccccc2F)C1)c1ccon1 (stereo not given),18.57%
5,CCc1nc(C)cc(N2CCN(C(=O)[C@@H]3C[C@@H]4C=C[C@H]3C4)CC2)n1,84.46%
6,CC(C)CNc1nc(C(=O)/N=c2\[nH]nc(C(C)(C)C)s2)cs1,9.925%
7,CN(C1CCc2ccccc2C1)S(C)(=O)=O (stereo not given),-5.064%
8,Cc1ccc(CNC(=O)CCC(=O)NCCC(C)C)o1,-4.384%
9,CCC(C)Sc1ncc(-c2c(C#N)c(N)nc3c2COCC3)cn1 (stereo not given),95.02%
10,O=C(Cc1ccsc1)N1CCCC(c2cc(C(F)F)n3ncnc3n2)C1 (stereo not given),112.3%
11,CC(C)(C)OC(=O)Cn1cccc(S(=O)(=O)N2CCCCCC2)c1=O,-1.938%
12,CC(C)N1CCCC(C(=O)NCc2noc(Cc3ccccc3)n2)C1 (stereo not given),-0.7063%
13,Cc1ccc(N2CCCC(NCCS(C)(=O)=O)C2)nn1 (stereo not given),2.432%
14,OCC1CCCN(c2ncnc3c2Cc2ccccc2OC3)C1 (stereo not given),5.574%
15,Cc1nn(C)c(Cl)c1C1CCCN1C(=O)c1cnccn1 (stereo not given),91.27%
16,CC(C)=CCN1CCN(Cc2nc3ccccc3[nH]2)[C@H]2CS(=O)(=O)C[C@H]21,-9.753%
17,CCn1nc(C)cc1C(=O)Nc1cc(F)ccc1OCC1CCCO1 (stereo not given),-4.642%
18,O=C(c1ccn(-c2ccc(F)cc2)n1)N(CCO)Cc1cccnc1,6.446%
19,O=C(c1c[nH]nn1)N1CCN(C(c2ccccc2)C(F)(F)F)CC1 (stereo not given),0.659%
20,CCc1nc(CN(C)c2nccc(N3CCCC(O)C3)n2)no1 (stereo not given),114.5%
21,CC(C)(C)CC(=O)Nc1ccc(S(C)(=O)=O)nc1,8.515%
22,Cc1cccc(CN2CCN(C(=O)c3ccc(C)[nH]c3=O)CC2)c1,-0.706%
23,COc1ccccc1OCc1cc(C(=O)N2CC=CC2C(C)C)n[nH]1 (stereo not given),-7.003%
24,O=C(O)C(F)(F)F.O=C(c1cnccn1)N1CC[C@@H]2CO[C@@H](CN3CCCC3)[C@@H]2C1,-10.73%
25,O=C(c1cc(C2CC2)on1)N1CC[C@]2(C[C@H](Oc3cccnc3)CO2)C1,-8.078%

row,SMILES,Percent Effect
1,Cc1nc(C2CCCN2C(=O)COCc2ccccc2)no1 (stereo not given),102.7%
2,COc1cccc(CNC(=O)c2cccnc2SC(C)C)c1,92.51%
3,CCc1cc(N2CCSCC2)n2nc(C)c(C)c2n1,8.974%
4,CC(C)CN1CCC2(CCN(CC3CC3)CC2)C1=O.O=C(O)C(F)(F)F,3.548%
5,CCN(CC)C1CCN(C(=O)c2cc(CC(C)C)nn2CC)C1 (stereo not given),33.04%
6,CC(C)CN1CC(C(=O)NCCOc2ccc3c(c2)OCO3)CC1=O (stereo not given),103.1%
7,Cc1cc(N2CCC(n3cc(CN4CCNCC4)nn3)CC2)ccn1,-4.274%
8,CN(C(=O)Cc1coc(-c2cccs2)n1)C1(C#N)CCC1,3.793%
9,Cc1cnn(C2CN(c3nc(-c4ccncc4)nc4c3CCC4)C2)c1,-2.167%
10,CCOc1cncc(N2CCCC2c2nnc3n2CCCCC3)n1 (stereo not given),129.6%
11,N#Cc1ccc(CN2CCCCC2Cn2cncn2)cc1 (stereo not given),10.73%
12,CNc1ccc(CC2CCCN(C(=O)c3c(C)noc3C)C2)nn1 (stereo not given),118%
13,CNS(=O)(=O)c1cccc(CNC(=O)c2cc(C)no2)c1,131.9%
14,O=C(NCc1ccc(CN2CCCC2)cc1)NCc1ccon1,-9.348%
15,Cc1nnc(CN2CCN(CCOc3ccccc3C#N)CC2)n1C,-3.944%
16,COc1cc2nc3n(c(=O)c2cc1OC)CCN(C)CC3,-3.498%
17,CCOC(=O)c1sc(NC(=O)CN2C(=O)CCC2=O)c(C#N)c1C,132.7%
18,Cc1ccc(C(=O)NCCS(=O)(=O)Cc2ccccc2)c(C)c1,5.407%
19,O=C(CC1CC1)N1CCC2(COCc3cnc(-c4ccccc4)nc32)C1 (stereo not given),-2.156%
20,CC(C#N)CNC(=O)Nc1ccc(-c2ccc[nH]2)cc1 (stereo not given),-13.54%
21,CC(C)C(Sc1nnc(C2CC2)n1C1CC1)C(=O)NCc1cccnc1 (stereo not given),2.12%
22,CCOC(=O)c1coc(N2CCC(C(O)CC(C)C)CC2)n1 (stereo not given),-3.785%
23,CC(=O)N1CCO[C@@H]2CN(C(=O)NCc3cccnc3)CC[C@@H]2C1.O=C(O)C(F)(F)F,-5.554%
24,CS(=O)(=O)CCC(=O)NC(c1ccc(F)cc1)C(F)(F)F (stereo not given),-10.12%
25,O=C(NCc1ccc(Cl)s1)c1ccc(N2CCOC2=O)cc1,-4.831%
